The record followed here is PubChem BioAssay (Tox21).

Assay [1] has as its target Acetylcholinesterase (Homo sapiens) (UniProt P22303). In words: Acetylcholinesterase (AChE) small molecule antagonists: colormetric cell-based qHTS assay (AID 1347395). Note: nearly all actives have a fitted effect of over 30% in size. Note: potency is the fitted concentration of half-maximal effect. Particulars: SH-SY5Y cells AChE activity, colorimetric (Ellman); series mostly up to 115 µM. Put shortly:
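SH-SY5Y cells; cpd 30 min 37 C; + DTNB/acetylthiocholine, 90 min 37 C; colorimetric thiocholine read; qHTS.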
(In general: qHTS replaces the single test concentration by a dilution series.)

Assay [2] has the same target. In words: Acetylcholinesterase (AChE) small molecule antagonists: enzyme-based qHTS assay (AID 1347397). Note: nearly all actives have a fitted effect of over 55% in size. Note: potency is the fitted concentration of half-maximal effect. Particulars: Potency: AChE enzyme activity inhibition; outcome: AChE enzyme activity inhibition; series mostly up to 115 µM. Summed up:
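Colorimetric DTNB readout of acetylthiocholine hydrolysis, 10 min at room temperature, after 30 min room-temperature exposure of 50 mU/mL recombinant human enzyme to compound; DMSO vehicle control.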

Assay [3] has the same target. In words: Acetylcholinesterase (AChE) small molecule antagonists: fluorescence cell-based qHTS assay (AID 1347398). Note: nearly all actives have a fitted effect of over 50% in size. Note: potency is the fitted concentration of half-maximal effect. Particulars: SH-SY5Y cells; Potency: AChE activity; outcome: AChE activity; series mostly up to 115 µM. Put shortly: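 Cellular AChE activity read as thiocholine from acetylthiocholine hydrolysis, detected by Thiolite Green fluorescence at 490/520 nm after 40 min at room temperature. Compounds were pre-incubated 30 min at 37 C on adherent SH-SY5Y cells.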

Assay [4] has the same target. In words: Acetylcholinesterase (AChE) small molecule antagonists: enzyme-based qHTS assay with human liver microsomes (AID 1347399). Note: nearly all actives have a fitted effect of over 60% in size. The conditions noted are these: Potency: qHTS inhibition; outcome: qHTS inhibition; series mostly up to 115 µM. Summed up: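 Recombinant human AChE (50 mU/mL in the enzyme mix) and human liver microsomes (0.25 mg/mL final) were preincubated with compound and NADPH (0.25 mg/mL final) for 30 min at 37 C. Acetylthiocholine/DTNB was then added; thiocholine was read colorimetrically after 10 min at room temperature.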

SMILES strings stand for the structures. Values joined by “and” are separate entries in the source; they are usually repeats but may differ in a detail not shown here. Identical values can stand only once. Values without a mark were called inactive. Inconclusive results are not listed. Active and inactive are the calls of the source. Calls come from the whole dose curve.
% is set by controls: 0 for no effect and ±100 for the full control effect.

Acetylcholinesterase (Homo sapiens), sequence (P22303 whole entry, looked up): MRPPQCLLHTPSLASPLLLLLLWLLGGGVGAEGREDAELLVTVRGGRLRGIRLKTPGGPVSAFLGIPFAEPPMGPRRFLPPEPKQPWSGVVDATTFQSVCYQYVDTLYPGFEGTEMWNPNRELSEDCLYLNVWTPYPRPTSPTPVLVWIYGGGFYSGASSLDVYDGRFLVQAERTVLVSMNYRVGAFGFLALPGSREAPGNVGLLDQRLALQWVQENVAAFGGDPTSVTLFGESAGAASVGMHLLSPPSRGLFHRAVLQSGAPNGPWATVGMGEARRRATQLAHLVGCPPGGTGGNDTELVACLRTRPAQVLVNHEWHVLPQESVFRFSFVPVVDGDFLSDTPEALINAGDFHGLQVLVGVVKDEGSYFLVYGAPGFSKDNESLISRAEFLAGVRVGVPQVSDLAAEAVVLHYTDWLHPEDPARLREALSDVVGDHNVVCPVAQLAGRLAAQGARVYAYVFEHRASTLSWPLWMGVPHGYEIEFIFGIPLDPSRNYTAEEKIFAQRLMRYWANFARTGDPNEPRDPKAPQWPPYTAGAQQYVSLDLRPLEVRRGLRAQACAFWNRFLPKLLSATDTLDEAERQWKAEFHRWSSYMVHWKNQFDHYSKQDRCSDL

As for `O=c1[nH]nc(-c2ccc([N+](=O)[O-])o2)o1`, the Potency entry in assay [1], in assay [2], in assay [3] and in assay [4] was “inactive” throughout.
As for `CCC(N)(CO)CO`, the Potency result in assay [1], in assay [2], in assay [3] and in assay [4] was “inactive” each time.
Regarding `Cc1ccc(C=O)cc1`, the Potency result in assay [1], in assay [2], in assay [3] and in assay [4] was “inactive” in each case.
On to `OC1CCCCCCCCCCC1`, for which the Potency result in assay [1], in assay [2], in assay [3] and in assay [4] was “inactive” throughout.
As for `Cc1cc(NC(=O)C2=C(O)c3ccccc3S(=O)(=O)N2C)no1`, the Potency result in assay [1], in assay [2], in assay [3] and in assay [4] was “inactive” in each case.
Turning to `CC1=C(/C=C/C(C)=C/C=C/C(C)=C/CO)C(C)(C)CCC1`, the Potency entry in assay [1], in assay [2], in assay [3] and in assay [4] was “inactive” throughout.
Turning to `O=C(c1ccc(O)cc1)c1ccc(O)cc1O`, the Potency result in assay [1], in assay [2], in assay [3] and in assay [4] was “inactive” throughout.
With `CC(=O)N[C@H]1[C@H]([C@H](O)[C@H](O)CO)OC(C(=O)O)=C[C@@H]1N=C(N)N`, the Potency entry in assay [1], in assay [2], in assay [3] and in assay [4] was “inactive” in each case.
Turning to `CC(C)(C)C1=CC(=O)C=C(C(C)(C)C)C1=O`, the Potency entry in assay [1], in assay [2], in assay [3] and in assay [4] was “inactive” throughout.
For the molecule `O[C@@H](COc1cccc2ncccc12)CN1CCN(C2c3ccccc3[C@@H]3[C@H](c4ccccc42)C3(F)F)CC1` (stereo not given in full), the Potency result in assay [1], in assay [2], in assay [3] and in assay [4] was “inactive” each time.
In the case of `C[C@H](NC(CCc1ccccc1)C(=O)O)C(=O)N1CCC[C@H]1C(=O)O` (stereo not given in full), the Potency entry in assay [1], in assay [2], in assay [3] and in assay [4] was “inactive” in each case.
Take `Cc1ccccc1S(=O)(=O)O`: the Potency entry in assay [1], in assay [2], in assay [3] and in assay [4] was “inactive” each time.
In the case of `c1cnc2cc3c(cc2n1)C1CNCC3C1`, the Potency result in assay [1], in assay [2], in assay [3] and in assay [4] was “inactive” throughout.
Regarding `Cc1cc(C(=O)O)ccc1[N+](=O)[O-]`, the Potency result in assay [1], in assay [2], in assay [3] and in assay [4] was “inactive” throughout.
On to `CCCOCCOCCO`, for which the Potency result in assay [1], in assay [2], in assay [3] and in assay [4] was “inactive” throughout.
In the case of `Cc1ccc(C(C)C)c(O)c1`, the Potency result in assay [1], in assay [2], in assay [3] and in assay [4] was “inactive” in each case.
Regarding `C/C=C/C(=O)O`, the Potency result in assay [1], in assay [2], in assay [3] and in assay [4] was “inactive” in each case.
As for `O=C1c2ccccc2C(=O)c2cc(O)ccc21`, the Potency entry in assay [1], in assay [2], in assay [3] and in assay [4] was “inactive” throughout.
`NCCNCCO`: the Potency result in assay [1], in assay [2], in assay [3] and in assay [4] was “inactive” in each case.
Turning to `C=COCCCCO`, the Potency entry in assay [1], in assay [2], in assay [3] and in assay [4] was “inactive” in each case.
On to `O=C(O)c1cccc(O)c1`, for which the Potency entry in assay [1], in assay [2], in assay [3] and in assay [4] was “inactive” each time.
On to `COc1cc(/C=C/C(=O)O[C@H]2CC[C@]34C[C@]35CC[C@]3(C)[C@@H]([C@H](C)CCC=C(C)C)CC[C@@]3(C)[C@@H]5CC[C@H]4C2(C)C)ccc1O`, for which the Potency entry in assay [1], in assay [2], in assay [3] and in assay [4] was “inactive” throughout.
On to `Nc1[nH]c(=O)ncc1F`, for which the Potency entry in assay [1], in assay [2], in assay [3] and in assay [4] was “inactive” each time.
In the case of `CC(=O)OCC(=O)[C@@]1(O)CCC2C3CCC4=CC(=O)CC[C@]4(C)C3[C@@H](O)C[C@@]21C` (stereo not given in full), the Potency result in assay [1], in assay [2], in assay [3] and in assay [4] was “inactive” throughout.
In the case of `O=c1[nH]cccc1O`, the Potency entry in assay [1], in assay [2], in assay [3] and in assay [4] was “inactive” in each case.
Regarding `C=CCCCCCCCCO`, the Potency result in assay [1], in assay [2], in assay [3] and in assay [4] was “inactive” throughout.
As to `CCCC(C)=O`, the Potency entry in assay [1], in assay [2], in assay [3] and in assay [4] was “inactive” each time.
On to `CC(C)COC(=O)c1ccccc1`, for which the Potency entry in assay [1], in assay [2], in assay [3] and in assay [4] was “inactive” in each case.
Turning to `Sc1nc(S)nc(S)n1`, the Potency result in assay [1], in assay [2], in assay [3] and in assay [4] was “inactive” throughout.
With `COCCOCCOCCO`, the Potency result in assay [1], in assay [2], in assay [3] and in assay [4] was “inactive” each time.
Turning to `CCCCOC(=O)CC(CC(=O)OCCCC)(OC(C)=O)C(=O)OCCCC`, the Potency entry in assay [1], in assay [2], in assay [3] and in assay [4] was “inactive” throughout.
With `O=S(=O)(O)CC(O)CCl` (stereo not given), the Potency entry in assay [1], in assay [2], in assay [3] and in assay [4] was “inactive” throughout.
On to `O=C(NOCC1CC1)c1ccc(F)c(F)c1Nc1ccc(I)cc1Cl`, for which the Potency entry in assay [1], in assay [2], in assay [3] and in assay [4] was “inactive” in each case.
Take `NCCOCCOCCN`: the Potency result in assay [1], in assay [2], in assay [3] and in assay [4] was “inactive” each time.
Take `O=C(CCN1CCN(CCO)CC1)N1c2ccccc2Sc2ccc(C(F)(F)F)cc21`: the Potency result in assay [1], in assay [2], in assay [3] and in assay [4] was “inactive” throughout.
`COc1ccc(CCN(C)CCCN2CCc3cc(OC)c(OC)cc3CC2=O)cc1OC`: the Potency result in assay [1], in assay [2], in assay [3] and in assay [4] was “inactive” in each case.
On to `C[C@H]1[C@H](NC(=O)/C(=N/OC(C)(C)C(=O)O)c2csc(N)n2)C(=O)N1S(=O)(=O)O` (stereo in doubt), for which the Potency entry in assay [1], in assay [2], in assay [3] and in assay [4] was “inactive” each time.
For the molecule `OCc1ccc(Cl)cc1Cl`, the Potency result in assay [1], in assay [2], in assay [3] and in assay [4] was “inactive” throughout.
Regarding `C#CC(C)(O)CC(C)C` (stereo not given), the Potency result in assay [1], in assay [2], in assay [3] and in assay [4] was “inactive” throughout.
On to `CCCCCCCC(=O)Oc1c(Br)cc(C#N)cc1Br`, for which the Potency entry in assay [1], in assay [2], in assay [3] and in assay [4] was “inactive” in each case.
Take `CS(=O)(=O)CCNCc1ccc(-c2ccc3ncnc(Nc4ccc(OCc5cccc(F)c5)c(Cl)c4)c3c2)o1`: the Potency entry in assay [1], in assay [2], in assay [3] and in assay [4] was “inactive” throughout.
As to `CN(C)CCOC(C)(c1ccccc1)c1ccccn1` (stereo not given), the Potency entry in assay [1], in assay [2], in assay [3] and in assay [4] was “inactive” in each case.
Consider `CC(C)=CCC[C@@](C)(O)[C@H]1CC=C(C)CC1`, for which the Potency entry in assay [1], in assay [2], in assay [3] and in assay [4] was “inactive” each time.
`CC(C)C(=O)C(C)C`: the Potency entry in assay [1], in assay [2], in assay [3] and in assay [4] was “inactive” each time.
Consider `CC1(C)[C@H]2CC[C@]1(C)[C@H](O)C2`, for which the Potency result in assay [1], in assay [2], in assay [3] and in assay [4] was “inactive” in each case.
Regarding `CC(CCc1ccccc1)NCC(O)c1ccc(O)c(C(N)=O)c1` (stereo not given), the Potency result in assay [1], in assay [2], in assay [3] and in assay [4] was “inactive” each time.
Consider `COc1cc(O)cc(O)c1`, for which the Potency result in assay [1], in assay [2], in assay [3] and in assay [4] was “inactive” each time.
For `CC1CCC(CO)CC1` (stereo not given), the Potency result in assay [1], in assay [2], in assay [3] and in assay [4] was “inactive” each time.
Consider `CCc1nn(C2CCCCC2)c2cc(C3(C#N)CCC(C(=O)O)CC3)ccc12` (stereo not given), for which the Potency entry in assay [1], in assay [2], in assay [3] and in assay [4] was “inactive” each time.
Take `CCN(CCC#N)c1ccc(N=Nc2c(Cl)cc([N+](=O)[O-])cc2Cl)cc1`: the Potency entry in assay [1], in assay [2], in assay [3] and in assay [4] was “inactive” throughout.
Take `CCC(=O)c1ccc(O)cc1`: the Potency result in assay [1], in assay [2], in assay [3] and in assay [4] was “inactive” throughout.
For `NC(=O)/N=N/C(N)=O`, the Potency was 63.5 µM (active) in assay [1]; 71.2 µM (active) in assay [2]; 7.12 µM (active) and 31.7 µM (active) in assay [3]. Also, in assay [4], the Potency entry was “inactive”.
In the case of `CN1C[C@@H]2C[C@H]1CN2c1cc2c(cc1F)c(=O)c(C(=O)O)cn2C1CC1`, the activity, negative = inhibition in assay [1] is 1.26% [at 23.6 µM]. For the same molecule, the activity change, negative = inhibition in assay [2] is -0.543% [at 23.6 µM]; in assay [3], 1.64% [at 23.8 µM]; in assay [4] it was 0.0665% [at 23.6 µM].
For the molecule `O=Cc1ccc(CO)o1`, the Potency entry in assay [1], in assay [2], in assay [3] and in assay [4] was “inactive” in each case.
As to `O=C(O)P(=O)(O)O`, the Potency entry in assay [1], in assay [2], in assay [3] and in assay [4] was “inactive” in each case.
Take `CC(COCCO)OCCO` (stereo not given): the Potency entry in assay [1], in assay [2], in assay [3] and in assay [4] was “inactive” throughout.
For the molecule `CC(C)(C)C(O)/C=C/c1ccc2c(c1)OCO2` (stereo not given), the Potency entry in assay [1], in assay [2], in assay [3] and in assay [4] was “inactive” in each case.
On to `CC(=O)O[C@H](CC(=O)[O-])C[N+](C)(C)C`, for which the Potency result in assay [1], in assay [2], in assay [3] and in assay [4] was “inactive” in each case.
Turning to `CCC(Cl)CC(Cl)C(Cl)C(Cl)C(Cl)C(C)Cl` (stereo not given), in assay [1], the activity, negative = inhibition was -0.388% [at 23.6 µM]. The activity change, negative = inhibition in assay [2] is -3.68% [at 23.6 µM]; in assay [3] it was 0.856% [at 23.8 µM]; in assay [4], 0.639% [at 23.6 µM].
`CCNc1nc(NC(C)(C)C)nc(OC)n1`: the Potency result in assay [1], in assay [2], in assay [3] and in assay [4] was “inactive” each time.
